Several values for one entry are separate records, joined by “and”; a condition that tells them apart may be missing. Identical values can stand only once. Screen size: about 73,000 compounds; about 2,500 (3.4%) were called active. About 7% were inconclusive and are not listed. The call rests on the fitted dose curve; in most records, active means well fitted inhibition curve with a large enough effect; inconclusive means small, poorly fitted or top-dose-only effect; inactive means no such curve, though single readings can be large or run the other way. Shown is part of a subset that was picked to be rich in actives.
target: 3-hydroxyacyl-CoA dehydrogenase type-2 (Homo sapiens) (UniProt Q99714); experiment: qHTS Assay for Inhibitors of HADH2 (Hydroxyacyl-Coenzyme A Dehydrogenase, Type II); conditions: recombinant HADH2, NADH fluorescence, beta-hydroxybutyryl-CoA; series mostly up to 57.1 µM; activity change, negative = inhibition: at the top concentration; further: nearly all actives have a fitted effect of over 60% in size
Sequence (Q99714 whole entry, looked up): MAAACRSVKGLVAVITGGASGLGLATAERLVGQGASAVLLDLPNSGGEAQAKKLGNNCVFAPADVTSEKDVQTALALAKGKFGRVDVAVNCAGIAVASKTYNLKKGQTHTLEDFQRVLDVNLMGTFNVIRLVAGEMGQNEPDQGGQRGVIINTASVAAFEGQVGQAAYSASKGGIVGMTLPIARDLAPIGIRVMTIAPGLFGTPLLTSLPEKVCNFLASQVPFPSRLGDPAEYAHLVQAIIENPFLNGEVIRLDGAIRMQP
Sequence (Q99714 whole entry, looked up): as above
Text: Assay Overview: NIH Molecular Libraries Screening Centers Network [MLSCN] NIH Chemical Genomics Center [NCGC] Structural Genomics Consortium [SGC] Grant Number: None HADH2: Hydroxyacyl-Coenzyme A dehydrogenase, type II, was supplied by researchers at the Structural Genomics Consortium, Oxford University lab (PI Udo Oppermann). The mitochondrial enzyme 17-hydroxysteroid dehydrogenase type 10 (HSD17-10) previously classified as type II hydroxyacyl-CoA dehydrogenase (HADH2) catalyzes the NAD+ dependent oxidation of a variety of substrates including acyl-CoAs, androgens and neurosteroids as well as bile acids(Shafqat N, Marschall HU, Filling C, et al. Biochemical Journal. 2003;376(Pt 1):49-60). The role in neurodegeneration by binding to amyloid-peptide led to its identification (Oppermann UC, et al FEBS Letters. 1999;451(3):238-242 and Yan SD, et al. Nature. 1997;389(6652):689-695), and mutations in its gene appear to be causative for 2-methyl-3-hydroxybutyryl-CoA dehydrogenase deficiency (Ofman R, et al. American Journal of Human Genetics. 2003;72(5):1300-1307). The enzyme was produced by E.coli fermentation as His-tagged recombinant for the purpose of X-ray structure determination, and had been mass-spectrometry characterized. Inhibition of HADH2 activity was screened by utilizing beta-hydroxybutyryl coenzyme A as an electron donor and NAD+ as an electron acceptor/cofactor. An increase in the fluorescence intensity due to conversion of NAD+ to NADH was used to measure the enzyme activity.
Assay Protocol: Buffer: 100 mM Tris-HCl pH 9.0, containing 0.01 % Tween-20. Reagents/Controls: Buffer in columns 3 and 4 as negative control (no enzyme). Substrate/cofactor solution: 1 mM NAD+ and 90 uM beta-hydroxybutyryl coenzyme A (Sigma-Aldrich, St. Louis, MO) final concentrations dispensed throughout the plate. Enzyme: 20 nM HADH2 final concentration in columns 1, 2, 5-48. Column 1 is neutral (100% activity). Column 2 contained titration of apomorphine (Sigma-Aldrich, A 4393, PubChem CID 2215, top concentration 500 uM, then 1:2 dilution in duplicate) Assay Steps: Three uL of enzyme were dispensed to 1536-well Greiner black solid bottom plates. Compounds and controls (23 nL) were transferred via Kalypsys PinTool. The plates were incubated for 15 min at room temperature, and then 1 uL of substrate/cofactor solution was added to start the reaction. The plates were immediately transferred to and read every 30 seconds for 4 min on ViewLux High-throughput CCD imager (Perkin-Elmer) using 360 nm excitation and 450 nm emission fluorescence protocol. The fluorescence intensity difference between the last and the first time points was used to compute reaction progress.
On the % scale 0 is the no-effect control and ±100 the full control effect; potency means the concentration at half of the fitted maximal effect.

SMILES | Potency | activity change, negative = inhibition
Clc1ccc([C@@H]2C[C@H]3CC[C@@H]2N3)cn1 |  | -0.0351% (inactive)
CC(C)(O/N=C(\C(=O)N[C@@H]1C(=O)N2C(C(=O)[O-])=C(C[n+]3ccccc3)CS[C@@H]12)c1csc(N)n1)C(=O)O | 7.94 µM (active) | 
C[C@@]12CC[C@H]3[C@@H](CC[C@]4(O)C[C@H](O)CC[C@@]34C=O)[C@]1(O)CC[C@@H]2C1=CC(=O)OC1 |  | -3.49% [at 25.6 µM] (inactive)
COC(=O)N(c1ccc(OC)cc1)P1(=S)OCCC(C)O1 (stereo not given) | 1 µM (active) | 
Nc1ccc(Cc2ccc(N)c(Cl)c2)cc1Cl |  | -16.3% (inactive)
O=[N+]([O-])c1ccc(Cl)c(Cl)c1 | 31.6 µM (active) | 
Cc1cccc([C@H](C)c2cnc[nH]2)c1C |  | 0.0117% (inactive)
ClC(Cl)(Cl)c1ccccc1 | inactive | 
C/C(=C\C=C/[C@@H](C)C(=O)O)[C@H]1CN[C@H](C(=O)O)[C@@H]1CC(=O)O |  | 1.54% (inactive)
ClCCBr |  | -7.21% (inactive)
Fc1ccc(C(OCCN2CCN(C/C=C\c3ccccc3)CC2)c2ccc(F)cc2)cc1 |  | -4.71% (inactive)
N[C@H](Cc1o[nH]c(=O)c1Cl)C(=O)O |  | -1.53% (inactive)
C[C@H](Br)C(=O)N[C@H](CO)C(=O)O |  | -0.293% [at 11.4 µM] (inactive)
NC[C@H](O)c1ccc(O)cc1 | inactive | 
O=C(O)C(=O)Cc1ccc2c(c1)OCO2 |  | -12.9% [at 11.4 µM] (inactive)
c1ccc(CN2CC[C@@]3(CCCNC3)C2)cc1 |  | -3.09% (inactive)
Nc1ccc([N+](=O)[O-])cc1 |  | -6.3% (inactive)
CC(=O)O[C@H]1CC[C@@]2(C)[C@@H](CC[C@H]3[C@H]2CC(=O)[C@]2(C)[C@@H]3C[C@@H](N3CC3)[C@H]2C(C)=O)C1 |  | 16.9% [at 11.4 µM] (inactive)
Clc1ccccc1 |  | -7.99% (inactive)
CCCCN1C2CCC1CC(OC(c1ccc(F)cc1)c1ccc(F)cc1)C2 (stereo not given) |  | 3.59% (inactive)
CC(C)(c1ccccc1)c1ccc(O)cc1 |  | -14.8% (inactive)
CC[C@]1(O)C(=O)OCc2c1cc1n(c2=O)Cc2cc3ccccc3nc2-1 |  | -8.11% (inactive)
BrC1C(Br)C(Br)C(Br)C(Br)C1Br (stereo not given) | 25.1 µM (active) | 
COc1ccc(CN2CCN(c3ccccc3F)CC2)c(OC)c1 |  | -2.55% [at 11.4 µM] (inactive)
Cc1cc(-c2ccc(N)c(C)c2)ccc1N |  | -17.4% (inactive)
CC(=O)c1c(O)c(C)c(O)c(Cc2c(O)c3c(c(C(=O)/C=C\c4ccccc4)c2O)OC(C)(C)C=C3)c1O | 12.6 µM (active) and 1 µM (active) | 
CC(Cl)Cl |  | -6.68% (inactive)
O=C1C2(Cl)C3(Cl)C4(Cl)C(Cl)(Cl)C5(Cl)C3(Cl)C1(Cl)C5(Cl)C24Cl (stereo not given) | inactive | 
CCOC(=O)c1c(-c2ccccc2)oc2ccc(OC(=O)N(C)C)cc12 | 7.94 µM (active) | 
NCC[Se][Se]CCN |  | 1.13% [at 11.4 µM] (inactive)

Reference: PubChem BioAssay AID886 (National Center for Advancing Translational Sciences (NCATS), 2007)
